Results from PubChem BioAssay (Tox21).
Where “and” joins values, the source holds several entries; their conditions need not be identical. Identical values can stand only once. Results filed as inconclusive are left out. Where a call stands in place of a potency, no number is given. A structure can be active in one record and inactive in another. Calls of active or inactive are those of the source. Unless noted, the call rests on the fitted dose curve.

What was measured:
[1] = qHTS assay to identify small molecule agonists of the peroxisome proliferator-activated receptor delta (PPARd) signaling pathway - cell viability counter screen (AID 743211; active means well fitted curve in the direction sought with a large enough effect in the repeat runs; an effect the other way counts as inactive or inconclusive; further: nearly all actives have a fitted effect of over 55% in size; further: potency means the concentration at half of the fitted maximal effect)
In short: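 Read-out: CellTiter-Glo luminescence, 30 min RT, measured in the same wells as the beta-lactamase reporter. Cells: GeneBLAzer PPAR delta UAS-bla HEK293H, 3000 cells/well, compound exposure 17 h at 37C.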

[2] = target: Peroxisome proliferator-activated receptor delta (Homo sapiens) (UniProt Q03181); test: qHTS assay to identify small molecule agonists of the peroxisome proliferator-activated receptor delta (PPARd) signaling pathway (AID 743212)
Chain of Peroxisome proliferator-activated receptor delta (Homo sapiens) (Q03181 whole entry, looked up): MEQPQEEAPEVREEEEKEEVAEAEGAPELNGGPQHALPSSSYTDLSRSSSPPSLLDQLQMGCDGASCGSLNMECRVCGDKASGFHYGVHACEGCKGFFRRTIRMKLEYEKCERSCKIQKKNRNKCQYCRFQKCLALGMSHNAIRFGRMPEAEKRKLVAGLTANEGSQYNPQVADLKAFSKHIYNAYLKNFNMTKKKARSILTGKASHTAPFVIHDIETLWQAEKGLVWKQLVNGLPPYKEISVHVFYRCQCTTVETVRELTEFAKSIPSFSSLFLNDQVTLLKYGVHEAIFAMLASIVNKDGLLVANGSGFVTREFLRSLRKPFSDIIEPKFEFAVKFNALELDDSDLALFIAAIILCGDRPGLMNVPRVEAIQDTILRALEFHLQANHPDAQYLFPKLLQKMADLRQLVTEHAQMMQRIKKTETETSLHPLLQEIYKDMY
In short: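 Beta-lactamase reporter readout: a ratiometric FRET signal from the LiveBLAzer substrate after 2 h at room temperature. Compound exposure at 37 °C in PPARδ-bla HEK293H cells driven by an upstream activator sequence.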

[3] = qHTS assay to identify small molecule antagonists of the peroxisome proliferator-activated receptor delta (PPARd) signaling pathway - cell viability counter screen (AID 743213; active means well fitted curve in the direction sought with a large enough effect in the repeat runs; an effect the other way counts as inactive or inconclusive; further: nearly all actives have a fitted effect of over 50% in size; further: potency means the concentration at half of the fitted maximal effect)
In short: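 CellTiter-Glo was added to PPARd-bla HEK293H wells following 17 h compound treatment in the presence of 300 nM L165041. Luminescence was recorded after 30 min at room temperature.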

[4] = target: Peroxisome proliferator-activated receptor delta (Homo sapiens) (UniProt Q03181); test: qHTS assay to identify small molecule antagonists of the peroxisome proliferator-activated receptor delta (PPARd) signaling pathway (AID 743215; active means well fitted inhibition curve with a large enough effect in the signal ratio in the repeat runs, not every such curve was filed as active; the % refers to the signal ratio;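 further: cells stimulated with agonist L165041 at 300 nM final during compound exposure; series mostly up to about 62 µM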)
In short: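 HEK293H GeneBLAzer PPARd UAS-bla reporter cells; cpd + L165041 300 nM final, 17 h 37 C; LiveBLAzer B/G FRET substrate 2 h RT; fluorescence intensity read-out. Antagonist mode.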

[5] = qHTS assay to identify small molecule agonists of the farnesoid-X-receptor (FXR) signaling pathway - cell viability counter screen (AID 743218; active means well fitted curve in the direction sought with a large enough effect in the repeat runs; an effect the other way counts as inactive or inconclusive; further: nearly all actives have a fitted effect of over 45% in size)
In short: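 Luminescence from CellTiter-Glo, read after 30 min at RT, reports viability of GeneBLAzer FXR-UAS-bla HEK 293T cells treated 16 h with compounds in the wells used for the beta-lactamase reporter.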

[6] = qHTS assay to identify small molecule antagonists of the farnesoid-X-receptor (FXR) signaling pathway - cell viability counter screen (AID 743221; active means well fitted cell-killing curve with a large enough effect in the repeat runs, not every such curve was filed as active; further: nearly all actives have a fitted effect of over 50% in size)
In short: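 HEK 293T FXR-bla cells, 5 h pre-incubation; compound + CDCA 50 uM final, 16 h, 37 C; beta-lactamase FRET read first, then CellTiter-Glo luminescence, 30 min RT.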

[7] = target: Vitamin D3 receptor (Homo sapiens) (UniProt P11473); test: qHTS assay to identify small molecule agonists of the vitamin D receptor (VDR) signaling pathway (AID 743222)
Chain of Vitamin D3 receptor (Homo sapiens) (P11473 whole entry, looked up): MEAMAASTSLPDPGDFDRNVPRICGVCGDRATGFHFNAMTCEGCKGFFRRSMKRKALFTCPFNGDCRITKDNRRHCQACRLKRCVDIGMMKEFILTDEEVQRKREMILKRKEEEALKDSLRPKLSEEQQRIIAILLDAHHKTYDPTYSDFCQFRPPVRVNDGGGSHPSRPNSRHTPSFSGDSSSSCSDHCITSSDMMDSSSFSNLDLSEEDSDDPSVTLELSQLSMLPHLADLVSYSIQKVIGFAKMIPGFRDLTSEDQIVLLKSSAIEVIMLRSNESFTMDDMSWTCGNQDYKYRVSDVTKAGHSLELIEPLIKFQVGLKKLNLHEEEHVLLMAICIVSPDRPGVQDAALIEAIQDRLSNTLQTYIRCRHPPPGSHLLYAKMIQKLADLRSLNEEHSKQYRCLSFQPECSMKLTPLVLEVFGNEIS
In short: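 Beta-lactamase reporter readout (LiveBLAzer B/G FRET, 2 h RT) in VDR-bla cells after 16 h compound treatment at 37C, 5% CO2; cells pre-incubated 4 h before pin transfer of DMSO solutions.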

[8] = target: Vitamin D3 receptor (Homo sapiens) (UniProt P11473); test: qHTS assay to identify small molecule antagonists of the vitamin D receptor (VDR) signaling pathway (AID 743223; active means well fitted inhibition curve with a large enough effect in the signal ratio in the repeat runs, not every such curve was filed as active; the % refers to the signal ratio)
In short: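 Beta-lactamase reporter read-out: FRET substrate fluorescence after 2 h at room temperature, following 16 h exposure of VDR-bla cells to test compound plus 3 nM (final) 1alpha,25-dihydroxyvitamin D3 agonist at 37C.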

[9] = qHTS assay to identify small molecule antagonists of the vitamin D receptor (VDR) signaling pathway - cell viability counter screen (AID 743225; active means well fitted curve in the direction sought with a large enough effect in the repeat runs; an effect the other way counts as inactive or inconclusive; further: nearly all actives have a fitted effect of over 50% in size)
In short: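 Viability counter screen run in the same wells as the beta-lactamase reporter assay: HEK 293T VDR-UAS-bla cells, 16 h compound exposure at 37C with 3 nM (final) 1-alpha,25-dihydroxyvitamin D3. CellTiter-Glo luminescence, 30 min, room temperature.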

[10] = qHTS assay to identify small molecule agonists of the NFkB signaling pathway - cell viability counter screen (AID 1159515); further: series mostly up to about 61 µM; nearly all actives have a fitted effect of over 55% in size
In short: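 ME-180 NFkB-bla cells, 2,000/well; overnight attach; compound 5 hr, 37 C/5% CO2; LiveBLAzer substrate 1.5 hr RT; then CellTiter-Glo in same wells, 30 min RT, luminescence read.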

[11] = qHTS assay to identify small molecule agonists of the endoplasmic reticulum stress response signaling pathway (AID 1159516; active means well fitted activation curve with a large enough effect in the signal ratio in the repeat runs, not every such curve was filed as active; the % refers to the signal ratio)
In short: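 HeLa ESRE-bla reporter line; cpd 5 h, 37 C/5% CO2; LiveBLAzer B/G FRET substrate 2 h RT; ex 405, em 460/530 nm.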

[12] = qHTS assay to identify small molecule agonists of the endoplasmic reticulum stress response signaling pathway - cell viability counter screen (AID 1159517);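 further: HeLa cells carrying an ER stress response element beta-lactamase reporter; series mostly up to about 61 µM; nearly all actives have a fitted effect of over 50% in size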
In short: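 ESRE-bla HeLa cells (1,500/well) were plated overnight at 37 C and exposed to compounds for 5 hr. After the 2 hr beta-lactamase substrate read, CellTiter-Glo went into the same wells, and luminescence was read after 30 min at room temperature.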

[13] = qHTS assay to identify small molecule antagonists of the retinoid-related orphan receptor gamma (ROR-gamma) signaling pathway - cell viability counter screen (AID 1159520; active means well fitted curve in the direction sought with a large enough effect in the repeat runs; an effect the other way counts as inactive or inconclusive; further: nearly all actives have a fitted effect of over 50% in size)
In short: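 Cytotoxicity was read from cellular ATP (CellTiter-Glo luminescence) after 16 hr at 37 C with 1 uM doxycycline induction. The inducer was added 2 hr after compound transfer to Tet-on ROR gamma CHO cells.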

[14] = qHTS assay to identify small molecule agonists of the AP-1 signaling pathway - cell viability counter screen (AID 1159525); further: nearly all actives have a fitted effect of over 55% in size
In short: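 Intracellular ATP by Cell Titer Glo luminescence (30 min, RT) in the same ME-180 AP-1-bla wells after the 5 h compound exposure at 37 °C. Normalised to tetra n-octyl ammonium bromide and DMSO controls.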

[15] = qHTS assay to identify small molecule agonists of the AP-1 signaling pathway (AID 1159526)
[16] = qHTS assay to identify small molecule agonists of the vitamin D receptor (VDR) signaling pathway - cell viability counter screen (AID 743224; active means well fitted curve in the direction sought with a large enough effect in the repeat runs; an effect the other way counts as inactive or inconclusive; further: nearly all actives have a fitted effect of over 50% in size; further: potency means the concentration at half of the fitted maximal effect)
In short: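 Cytotoxicity counter screen: VDR-bla cells, 16 h compound exposure at 37C, 5% CO2; CellTiter-Glo luminescence, 30 min RT, same wells as bla read.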

[17] = target: Retinoic acid receptor RXR-alpha (Homo sapiens) (UniProt P19793); test: qHTS assay to identify small molecule agonists of the RXR signaling pathway (AID 1159527); further: nearly all actives have a fitted effect of over 35% in size; further: potency means the concentration at half of the fitted maximal effect
Chain of Retinoic acid receptor RXR-alpha (Homo sapiens) (P19793 whole entry, looked up): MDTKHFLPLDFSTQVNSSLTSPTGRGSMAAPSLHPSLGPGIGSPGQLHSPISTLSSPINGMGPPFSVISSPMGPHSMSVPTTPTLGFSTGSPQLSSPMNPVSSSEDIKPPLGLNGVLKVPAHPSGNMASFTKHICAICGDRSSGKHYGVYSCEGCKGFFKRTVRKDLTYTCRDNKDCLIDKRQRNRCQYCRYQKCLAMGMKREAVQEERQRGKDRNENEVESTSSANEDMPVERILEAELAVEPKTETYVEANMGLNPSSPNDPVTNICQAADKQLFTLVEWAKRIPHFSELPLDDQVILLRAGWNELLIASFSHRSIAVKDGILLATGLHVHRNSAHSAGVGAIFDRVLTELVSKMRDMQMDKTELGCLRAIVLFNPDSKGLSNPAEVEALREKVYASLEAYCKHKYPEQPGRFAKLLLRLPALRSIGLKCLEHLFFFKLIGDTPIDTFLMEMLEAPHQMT
In short: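 Agonist mode; 9-cis retinoic acid positive control. HEK 293T UAS-bla reporter cells, 2% charcoal-stripped FBS, 16 hr compound exposure at 37 C/5% CO2. LiveBLAzer B/G FRET substrate 2 hr RT; ex 405, em 460/530 nm.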

[18] = target: Bile acid receptor (Homo sapiens) (UniProt Q96RI1); test: qHTS assay to identify small molecule antagonists of the farnesoid-X-receptor (FXR) signaling pathway (AID 743217; active means well fitted inhibition curve with a large enough effect in the signal ratio in the repeat runs, not every such curve was filed as active; the % refers to the signal ratio)
Chain of Bile acid receptor (Homo sapiens) (Q96RI1 whole entry, looked up): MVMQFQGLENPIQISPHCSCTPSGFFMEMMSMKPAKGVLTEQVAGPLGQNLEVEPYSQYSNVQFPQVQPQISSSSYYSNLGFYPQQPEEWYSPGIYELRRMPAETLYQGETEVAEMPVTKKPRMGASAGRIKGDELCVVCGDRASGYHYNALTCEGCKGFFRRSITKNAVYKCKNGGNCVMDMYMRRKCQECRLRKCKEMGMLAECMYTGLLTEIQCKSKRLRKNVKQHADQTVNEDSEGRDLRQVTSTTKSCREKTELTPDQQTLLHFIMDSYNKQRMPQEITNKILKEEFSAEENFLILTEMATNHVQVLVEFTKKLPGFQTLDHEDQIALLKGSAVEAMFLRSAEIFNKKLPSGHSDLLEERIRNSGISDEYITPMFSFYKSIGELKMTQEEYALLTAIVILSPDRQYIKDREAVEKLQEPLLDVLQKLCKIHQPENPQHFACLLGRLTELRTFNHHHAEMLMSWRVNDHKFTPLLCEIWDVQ
In short: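 Read-out: beta-lactamase FRET fluorescence (LiveBLAzer B/G substrate, 2 h, room temperature) in GeneBLAzer FXR-UAS-bla HEK 293T cells. Compounds were co-dosed with 50 uM chenodeoxycholic acid (final) and incubated 16 h at 37 °C.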

[19] = target: Bile acid receptor (Homo sapiens) (UniProt Q96RI1); test: qHTS assay to identify small molecule agonists of the farnesoid-X-receptor (FXR) signaling pathway (AID 743220; active means well fitted activation curve with a large enough effect in the signal ratio in the repeat runs, not every such curve was filed as active; the % refers to the signal ratio)
In short: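 FXR-UAS-bla HEK 293T cells carrying a UAS-driven beta-lactamase reporter were plated for 5 h at 37C/5% CO2, then exposed to DMSO-dissolved Tox21 10K compounds for 16 h at 37C. A LiveBLAzer B/G FRET substrate was loaded for 2 h at room temperature before fluorescence reading.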

[20] = target: Nuclear receptor ROR-gamma (Homo sapiens) (UniProt P51449); test: qHTS assay to identify small molecule antagonists of the retinoid-related orphan receptor gamma (ROR-gamma) signaling pathway (AID 1159521; active means well fitted curve in the direction sought with a large enough effect in the repeat runs; an effect the other way counts as inactive or inconclusive)
In short: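 Luminescence readout (ONE-Glo, 30 min RT) after 16 h doxycycline induction; loss of signal scored as antagonism. CHO cells with TET-inducible RORγ and RORE-LUC reporter; compounds added 2 h before 1 uM final doxycycline.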

Compound | Potency [1] | outcome [2] | Potency [3] | outcome [4] | Potency [5] | Potency [6] | outcome [7] | outcome [8] | Potency [9] | Potency [10] | Potency [11] | Potency [12] | Potency [13] | Potency [14] | Potency [15] | Potency [16] | Potency [17] | Potency [18] | outcome [19] | Potency [20]
OCCNCCO | inactive | inactive | inactive | inactive | inactive | inactive | inactive | inactive | inactive | inactive | inactive | inactive | inactive | inactive | inactive |  |  |  |  | 
CC(=O)O[C@]1(C(C)=O)CC[C@H]2[C@@H]3C=C(Cl)C4=CC(=O)CC[C@]4(C)[C@H]3CC[C@@]21C |  |  | inactive |  | inactive | inactive |  |  | inactive | inactive | inactive | inactive | inactive | inactive |  | 43.6 µM (active) and inactive |  |  |  | 
CN(C)C |  |  | inactive |  | inactive | inactive | inactive |  | inactive | inactive | inactive | inactive | inactive | inactive | inactive | inactive | inactive |  |  | 
C=C[Si](OCCOC)(OCCOC)OCCOC |  | inactive | inactive | inactive | inactive | inactive | inactive | inactive | inactive | inactive | inactive | inactive | inactive | inactive | inactive | inactive | inactive | inactive | inactive | 
C1CN(SSN2CCOCC2)CCO1 | inactive | inactive | inactive |  | inactive | inactive |  |  | inactive | inactive | inactive | inactive |  | inactive |  |  |  | inactive | inactive | 
Cc1ccc(S(=O)(=O)O)cc1C | inactive | inactive | inactive | inactive | inactive | inactive | inactive | inactive | inactive | inactive | inactive | inactive | inactive | inactive | inactive |  | inactive and 9.77 µM (active) |  |  | 
[Na+] | inactive | inactive | inactive |  | inactive | inactive |  |  | inactive | inactive | inactive | inactive | inactive | inactive | inactive | inactive | inactive |  |  | 
Nc1cc([N+](=O)[O-])ccc1C(=O)O | inactive | inactive | inactive | inactive | inactive | inactive | inactive | inactive | inactive | inactive | inactive |  | inactive | inactive | inactive | inactive | inactive |  |  | inactive
Oc1ccc(C(c2ccc(O)cc2)C(Cl)(Cl)Cl)cc1 | 54.9 µM (active) |  | 38.9 µM (active) |  |  | inactive | inactive |  |  | inactive | inactive | inactive | inactive | inactive | inactive |  |  |  |  | 
